Measurements taken from the OligoGym collection.

These sequences were tested against TC2N (assay: pooled miR-30 sensor sort-seq; sequence = guide strand). Settings: shRNA.
Also: reference of the scale not given here.

Row | Sequence | sensor-assay potency score (higher = more potent)
1 | TAAAACTGTGATCCAGATCTGT | -0.0159
2 | TTGAAGAAGAACTACTGGGTAC | -0.298
3 | TTAATAGCAAATACAAACGTTT | -0.542
4 | TTATAAATCAACTCTCCCGAGC | -0.579
5 | TTACTGTCTGTGTCTCTTGTTG | -0.31
6 | TTTAATAGCAAATACAAACGTT | -0.37
7 | TTACTGTCTTCACTTATCCAAA | -1.52
8 | TTTCTTCTTACAGAGCTTCGAC | -0.277
9 | TTACTGTCTCTTTCCACTGGTT | -0.545
10 | TAGCATTTTGACTATTTGGGAC | -0.206
11 | TGAACTGGAAAGTTCTACCTTT | 0.507

These sequences were tested against TCEA3 in the same assay as above. Settings: shRNA.

Row | Sequence | sensor-assay potency score (higher = more potent)
12 | ATTAACAGCAACTCCAATCCTG | 0.388
13 | TCGATTTCTGATGCCATCTTGT | -0.388
14 | TCTGATGCCATCTTGTCACAGT | -0.177
15 | TTCTTCTTGCATTTGCTGCACT | -0.468
16 | TTGAGGTTGCTTATGCGGCTGC | -0.208
17 | ATAGGTGCAGTTCTTCTTCTTG | -0.625
18 | TTGGTAGATATGATCTTCGATT | -0.766
19 | TCTTGTCACAGTTGACTCCATA | -0.75
20 | TTCTTCTTCTTGCATTTGCTGC | -0.856
21 | TACTTCATGTCCGTGCTCTTGA | 0.446
22 | TTCCGGTACTTCATGTCCGTGC | 0.146
23 | TTAACAGCAACTCCAATCCTGG | -0.797

Each sequence was assayed against TCEAL1 in the same assay as above. Settings: shRNA.

Row | Sequence | sensor-assay potency score (higher = more potent)
24 | ATCAGTTTGTTTCTTACTCTTT | -0.801
25 | TTTTCATCTCTTCTAGCTCATC | -1.39
26 | TGTATCATCTCCTCATTGCTTA | 0.297
27 | TTCTAGCTCATCTGCTGCCTGT | -0.542
28 | TTTGTTTCTTACTCTTTTCATC | -1.09
29 | TCATCTCTTCTAGCTCATCTGC | -1.12
30 | ATTATCATCAGTTTGTTTCTTA | 0.834
31 | TTACTCTTTTCATCTCTTCTAG | -0.0336
32 | AAAGCTTCCTTCTTCAAGCTTA | 0.373
33 | TTCGGGAGAGTGCTCCACCGGA | -1.49
34 | TTATGTTTTCCTACTCCACAAG | -1.15
35 | TAAATTGCGGGCGAGAACGAGC | -1.13

The sequences below were run against TCEANC2 in the same assay as above. Settings: shRNA.

Row | Sequence | sensor-assay potency score (higher = more potent)
36 | TTGATTTTAACACTTCCCTGGA | 0.232
37 | TACAACCACAACTCTCTTCAGA | -0.694
38 | TTTCTGAGCATTTTTCCTCAAC | -1.1
39 | TTGATCAGGAAGCTCCAGCATA | -0.895
40 | TAGAAGGTCTATTTGAATGTTT | -0.0592
